Results published in PubChem BioAssay (Tox21).
A number with no mark means an inactive call. Records with an inconclusive call do not appear. Entries that show only a call come without a potency. The source made the active and inactive calls. Unless noted, the call rests on the fitted dose curve.

Tests used:
[1] = Nuclear factor erythroid 2-related factor 2/antioxidant responsive element (Nrf2/ARE) small molecule agonists: qHTS cell viability counter screen in human keratinocytes (AID 1919968; active means well fitted curve in the direction sought with a large enough effect in the repeat runs; an effect the other way counts as inactive or inconclusive; further: nearly all actives have a fitted effect of over 55% in size; further: potency means the concentration at half of the fitted maximal effect)
Procedure, shortened: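 Cells of the KeratinoSens line were plated at 1,500 per well and left for 5 h before compound transfer from DMSO stocks. After a 23 h incubation (37 C, 5% CO2), CellTiter-Fluor was added. Signal was taken as fluorescence intensity 1 h later.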

[2] = target: Gonadotropin-releasing hormone receptor (Homo sapiens) (UniProt P30968); test: Human gonadotropin-releasing hormone receptor (GnRHR) small molecule agonists, calcium flux assay in GnRHR-HEK293 cells (AID 1920063); further: nearly all actives have a fitted effect of over 35% in size
Sequence of Gonadotropin-releasing hormone receptor (Homo sapiens) (P30968 whole entry, looked up): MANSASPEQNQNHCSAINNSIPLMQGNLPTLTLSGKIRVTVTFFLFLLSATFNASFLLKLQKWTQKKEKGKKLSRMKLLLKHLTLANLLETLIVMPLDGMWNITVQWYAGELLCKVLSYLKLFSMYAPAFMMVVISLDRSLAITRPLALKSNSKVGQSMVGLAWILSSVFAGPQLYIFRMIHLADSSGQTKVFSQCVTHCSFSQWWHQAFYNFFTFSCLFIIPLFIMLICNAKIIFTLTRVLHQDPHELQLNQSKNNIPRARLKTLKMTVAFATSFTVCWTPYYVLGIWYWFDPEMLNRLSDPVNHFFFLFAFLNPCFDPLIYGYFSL
Procedure, shortened: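 Compounds dissolved in DMSO are pin-transferred onto dye-loaded GnRHR-HEK293 cells, which were seeded 18 h before at 37 C/5% CO2. Calcium signal is read as fluorescence intensity at 1 s intervals for 3 min.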

[3] = target: KiSS-1 receptor (Homo sapiens) (UniProt Q969F8); test: Human kisspeptin (KISS1R) small molecule agonists, calcium flux assay in KISS1R-HEK293 cells (AID 1920064; active means well fitted curve in the direction sought with a large enough effect in the repeat runs; an effect the other way counts as inactive or inconclusive)
Sequence of KiSS-1 receptor (Homo sapiens) (Q969F8 whole entry, looked up): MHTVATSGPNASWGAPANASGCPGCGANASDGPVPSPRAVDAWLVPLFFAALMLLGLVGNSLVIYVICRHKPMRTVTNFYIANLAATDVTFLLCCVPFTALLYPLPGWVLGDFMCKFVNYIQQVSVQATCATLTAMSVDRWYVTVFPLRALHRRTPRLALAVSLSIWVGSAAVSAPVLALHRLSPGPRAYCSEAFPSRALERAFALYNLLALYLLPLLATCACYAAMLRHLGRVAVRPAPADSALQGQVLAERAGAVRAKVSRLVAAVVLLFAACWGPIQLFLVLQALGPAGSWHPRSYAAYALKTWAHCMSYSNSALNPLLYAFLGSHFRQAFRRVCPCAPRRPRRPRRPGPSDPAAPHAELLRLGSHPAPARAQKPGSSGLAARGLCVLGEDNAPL
Procedure, shortened: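 Cell line: HEK293, stable human KISS1R. Dye loading 1 h at 37 C after 18 h culture. Read: kinetic fluorescence, 480/540 nm, 3 min at 1 s intervals.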

[4] = G protein-coupled receptor (GPCR) small molecule agonists, calcium flux assay: HEK293 wild type cell line counter screen (AID 1920065)
Procedure, shortened: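 Tox21 10K compounds, 15 concentrations each in triplicate, pin-transferred in DMSO onto dye-loaded cells; kinetic read at 480/540 nm for 3 min, 1 s intervals.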

[5] = p53 small molecule agonists, cell-based qHTS assay with human liver microsomes (AID 1963577)
Procedure, shortened: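 Compounds act here after metabolic activation: human liver microsomes and NADPH, both at 0.5 mg/mL final, were co-added to p53RE-bla cells. Incubation ran 16 h at 37 C, followed by LiveBLAzer detection.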

[6] = p53 small molecule agonists, cell-based qHTS assay with rat liver microsomes (AID 1963578)
Procedure, shortened: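 Read-out is beta-lactamase reporter fluorescence (LiveBLAzer, 2 h, room temperature, dark) in p53RE-bla cells treated 16 h at 37 C with compound, rat liver microsomes and NADPH, both 0.5 mg/mL final.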

[7] = p53 small molecule agonists, cell-based qHTS assay with human liver microsomes: qHTS cell viability counter screen (AID 1963579); further: nearly all actives have a fitted effect of over 45% in size; further: potency means the concentration at half of the fitted maximal effect
Procedure, shortened: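 Cells carrying the p53 response-element beta-lactamase reporter are treated for 16 h at 37 C with test compounds in the presence of human liver microsomes and NADPH (both 0.5 mg/mL final); ATP-based CellTiter-Glo luminescence then reports viability.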

[8] = p53 small molecule agonists, cell-based qHTS assay with rat liver microsomes: qHTS cell viability counter screen (AID 1963580); further: nearly all actives have a fitted effect of over 45% in size
Procedure, shortened: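 Rat liver microsome (0.5 mg/mL final) and NADPH (0.5 mg/mL final) co-incubation with compounds for 16 h at 37 C on HCT-116 p53RE-bla cells; cytotoxicity taken from intracellular ATP luminescence.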

[9] = p53 small molecule agonists, cell-based qHTS assay: qHTS cell viability counter screen (AID 1963581); further: nearly all actives have a fitted effect of over 45% in size
Procedure, shortened: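 ATP content measured by luminescence in HCT-116 p53RE-bla cells treated 16 h at 37 C, same wells as the reporter screen.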

[10] = p53 small molecule agonists, cell-based qHTS assay (AID 1963582; active means well fitted activation curve with a large enough effect in the signal ratio in the repeat runs, not every such curve was filed as active; the % refers to the signal ratio)
Procedure, shortened: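 16 h compound exposure (37 C) of p53 response element–bla cells, preceded by 5 h recovery at 37 C/5% CO2; read-out via LiveBLAzer B/G FRET substrate, 2 h RT, fluorescence intensity.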

[11] = cAMP Responsive Elements (CRE) small molecule agonists, cell-based qHTS assay (AID 1963590)
Procedure, shortened: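 HEK 293T cells stably bearing CRE-bla were plated at 2,000 cells per well and rested 18 h. Compounds, positive controls or DMSO were added for 3 h at 37 C. LiveBLAzer B/G substrate was then loaded for 2 h at room temperature.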

[12] = target: Beta-2 adrenergic receptor (Homo sapiens) (UniProt P07550); test: Adrenergic beta2 receptor (ADRB2) small molecule antagonists, cell-based qHTS assay (AID 1963592); further: series mostly up to about 92 µM; nearly all actives have a fitted effect of over 50% in size
Sequence of Beta-2 adrenergic receptor (Homo sapiens) (P07550 whole entry, looked up): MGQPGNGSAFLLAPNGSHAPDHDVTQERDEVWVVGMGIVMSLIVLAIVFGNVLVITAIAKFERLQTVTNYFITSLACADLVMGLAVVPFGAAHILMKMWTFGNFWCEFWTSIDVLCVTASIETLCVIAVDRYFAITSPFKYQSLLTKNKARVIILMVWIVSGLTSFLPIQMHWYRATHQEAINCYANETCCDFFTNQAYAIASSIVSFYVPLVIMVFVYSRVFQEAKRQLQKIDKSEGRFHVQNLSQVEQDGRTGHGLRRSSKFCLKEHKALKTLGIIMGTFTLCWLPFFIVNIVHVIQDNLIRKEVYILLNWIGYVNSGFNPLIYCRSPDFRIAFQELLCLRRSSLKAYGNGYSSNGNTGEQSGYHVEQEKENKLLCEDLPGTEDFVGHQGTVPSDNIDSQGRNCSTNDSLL
Procedure, shortened: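 Assay format: CHO-ADRB2 cells, 18-20hr seeding at 37C/5% CO2, then compound plus 1nM isoproterenol agonist mix for 0.5hr RT. Homogeneous time-resolved fluorescence cAMP detection after 1hr, expressed as 665/615 nm ratio.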

[13] = target: D(2) dopamine receptor (Homo sapiens) (UniProt P14416); test: Dopamine D2 receptor (DRD2) small molecule agonists, cell-based qHTS assay (AID 1963594); further: nearly all actives have a fitted effect of over 35% in size
Sequence of D(2) dopamine receptor (Homo sapiens) (P14416 whole entry, looked up): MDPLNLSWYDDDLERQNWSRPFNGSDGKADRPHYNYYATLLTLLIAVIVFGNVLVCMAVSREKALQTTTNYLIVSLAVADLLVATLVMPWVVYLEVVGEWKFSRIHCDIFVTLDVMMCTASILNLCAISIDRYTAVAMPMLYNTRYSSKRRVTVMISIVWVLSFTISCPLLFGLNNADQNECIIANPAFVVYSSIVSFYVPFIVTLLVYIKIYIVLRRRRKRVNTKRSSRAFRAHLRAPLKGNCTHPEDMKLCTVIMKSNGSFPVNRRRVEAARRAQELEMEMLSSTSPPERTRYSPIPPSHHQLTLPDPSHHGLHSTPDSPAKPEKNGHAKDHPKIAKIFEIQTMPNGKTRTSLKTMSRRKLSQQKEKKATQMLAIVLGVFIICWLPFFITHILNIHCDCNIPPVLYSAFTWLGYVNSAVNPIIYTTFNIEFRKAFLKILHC
Procedure, shortened: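 cAMP accumulation in DRD2-HEK293 cells measured by HTRF after 1 h detection; compounds added 10 min before NKH477 (200nM […]) forskolin-analogue stimulation, 30 min at room temperature, with Ro20-1724 present at 0.1 mM final.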

[14] = target: 5-hydroxytryptamine receptor 2A (Homo sapiens) (UniProt P28223); test: 5-hydroxytryptamine receptor 2A (HTR2A) small molecule antagonists, cell-based qHTS assay (AID 1963586); further: nearly all actives have a fitted effect of over 45% in size
Sequence of 5-hydroxytryptamine receptor 2A (Homo sapiens) (P28223 whole entry, looked up): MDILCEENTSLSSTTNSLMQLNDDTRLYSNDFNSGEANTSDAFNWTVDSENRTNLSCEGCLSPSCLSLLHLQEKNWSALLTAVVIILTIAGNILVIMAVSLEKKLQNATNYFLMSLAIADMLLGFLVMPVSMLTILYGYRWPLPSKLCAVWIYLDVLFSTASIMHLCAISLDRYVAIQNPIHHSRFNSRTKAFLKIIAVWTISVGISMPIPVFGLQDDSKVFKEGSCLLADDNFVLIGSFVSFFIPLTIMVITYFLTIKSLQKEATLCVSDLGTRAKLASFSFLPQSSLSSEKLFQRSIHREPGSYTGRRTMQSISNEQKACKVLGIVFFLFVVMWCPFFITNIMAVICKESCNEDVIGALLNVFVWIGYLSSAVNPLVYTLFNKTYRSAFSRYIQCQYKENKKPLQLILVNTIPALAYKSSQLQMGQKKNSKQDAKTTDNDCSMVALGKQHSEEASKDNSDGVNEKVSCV
Procedure, shortened: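 CHO cells stably expressing human HTR2A were plated for 18 h at 37 C, then loaded with calcium dye for 1 h. Compounds were preincubated 5 min at room temperature before DOI (4 nM solution) was added. Kinetic fluorescence was read for 3 min.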

[15] = target: 5-hydroxytryptamine receptor 2A (Homo sapiens) (UniProt P28223); test: 5-hydroxytryptamine receptor 2A (HTR2A) small molecule agonists, cell-based qHTS assay (AID 1963587); further: nearly all actives have a fitted effect of over 30% in size
Procedure, shortened: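 Kinetic calcium-flux fluorescence (2 min, 1 sec intervals) after compound addition in agonist mode. HTR2A-CHO cells were cultured 18 h, then dye-loaded 1 h at 37 C.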

[16] = target: Muscarinic acetylcholine receptor M1 (Homo sapiens) (UniProt P11229); test: Cholinergic receptor muscarinic 1 (CHRM1) small molecule agonists, cell-based qHTS assay (AID 1963589); further: nearly all actives have a fitted effect of over 35% in size
Sequence of Muscarinic acetylcholine receptor M1 (Homo sapiens) (P11229 whole entry, looked up): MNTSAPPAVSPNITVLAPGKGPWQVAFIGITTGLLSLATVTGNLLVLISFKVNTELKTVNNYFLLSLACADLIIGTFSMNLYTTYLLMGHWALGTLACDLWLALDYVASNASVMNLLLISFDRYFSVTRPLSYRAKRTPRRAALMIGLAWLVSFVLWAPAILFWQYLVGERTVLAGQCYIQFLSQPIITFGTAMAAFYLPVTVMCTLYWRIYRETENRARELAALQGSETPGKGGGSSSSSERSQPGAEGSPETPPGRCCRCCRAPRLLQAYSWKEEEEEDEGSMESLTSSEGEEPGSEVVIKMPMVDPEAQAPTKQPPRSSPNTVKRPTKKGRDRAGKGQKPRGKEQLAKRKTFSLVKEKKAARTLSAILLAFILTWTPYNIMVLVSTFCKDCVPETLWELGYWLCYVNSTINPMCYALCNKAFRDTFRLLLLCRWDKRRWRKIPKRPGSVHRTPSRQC
Procedure, shortened: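 Homogeneous fluorescence calcium flux, agonist mode. Human M1-expressing CHO cells; compound dosed at 15 concentrations, three independent runs; signal sampled every 1 sec.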

[17] = cAMP Responsive Elements (CRE) small molecule antagonists, cell-based qHTS assay (AID 1963591; active means well fitted inhibition curve with a large enough effect in the signal ratio in the repeat runs, not every such curve was filed as active; the % refers to the signal ratio)
Procedure, shortened: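 First, CRE-bla HEK293T cells settled 18 h at 37 C. Next, compound and 0.25 uM final NKH477 were applied for 3 h. Last, LiveBLAzer B/G substrate was loaded for 2 h at room temperature.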

[18] = target: Beta-2 adrenergic receptor (Homo sapiens) (UniProt P07550); test: Adrenergic beta2 receptor (ADRB2) small molecule agonists, cell-based qHTS assay (AID 1963593);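 further: CHO cells stably overexpressing human ADRB2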
Procedure, shortened: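 CHO cells stably over-expressing ADRB2 were plated overnight at 37C, then dosed with compounds plus a stimulation mix containing 100uM IBMX and 25uM Ro-20-1724 for 0.5hr at room temperature. cAMP was measured by HTRF competition, 1hr.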

[19] = target: Muscarinic acetylcholine receptor M1 (Homo sapiens) (UniProt P11229); test: Cholinergic receptor muscarinic 1 (CHRM1) small molecule antagonists, cell-based qHTS assay (AID 1963588); further: nearly all actives have a fitted effect of over 40% in size
Procedure, shortened: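 Compounds were tested at 15 concentrations in three independent runs. Dye-loaded CHRM1-CHO cells were exposed 5 min at room temperature before stimulation by acetylcholine added at 50nM. Intracellular calcium was read kinetically on FDSS for 3 min.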

[20] = target: D(2) dopamine receptor (Homo sapiens) (UniProt P14416); test: Dopamine D2 receptor (DRD2) small molecule antagonists, cell-based qHTS assay (AID 1963595; active means well fitted inhibition curve with a large enough effect in the signal ratio in the repeat runs, with a control signal flat; the % refers to the signal ratio)
Procedure, shortened: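 DRD2-HEK293; 0.1 mM Ro20-1724; cpd 10 min RT; NKH477 200 nM + quinpirole 12 nM, 30 min RT; HTRF cAMP (cAMP-d2/anti-cAMP cryptate), 665/620 nm ratio after 1 h.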

Row | Compound | Potency [1] | Potency [2] | Potency [3] | Potency [4] | Potency [5] | Potency [6] | Potency [7] | Potency [8] | Potency [9] | Potency [10] | Potency [11] | Potency [12] | Potency [13] | Potency [14] | Potency [15] | Potency [16] | Potency [17] | Potency [18] | Potency [19] | Potency [20]
1 | CC[C@@H](CO)NC(=O)[C@@H]1C=C2c3cccc4[nH]cc(c34)C[C@H]2N(C)C1 | inactive | inactive | inactive | inactive | inactive | inactive | inactive | inactive | inactive | inactive | inactive | – | – | – | – | – | – | – | – | –
2 | N#CC(C#N)=Cc1ccc(O)c(O)c1 | inactive | inactive | inactive | inactive | inactive | inactive | inactive | inactive | inactive | inactive | – | inactive | inactive | – | – | – | – | – | – | –
3 | CC(C)N(C(=O)SC/C(Cl)=C/Cl)C(C)C | inactive | inactive | inactive | inactive | inactive | inactive | inactive | inactive | inactive | inactive | inactive | inactive | inactive | inactive | inactive | inactive | inactive | inactive | – | –
4 | FC(F)(F)c1cccc(C2=CCN(CCc3ccc4ccccc4c3)CC2)c1 | inactive | inactive | inactive | inactive | inactive | inactive | inactive | inactive | inactive | inactive | – | inactive | inactive | inactive | inactive | inactive | – | – | – | –
5 | CCC(OC(C)=O)C(CC(C)NC)(c1ccccc1)c1ccccc1 (centres undefined) | 54.9 µM (active) | inactive | inactive | inactive | inactive | inactive | inactive | inactive | inactive | inactive | – | inactive | inactive | inactive | – | inactive | inactive | inactive | inactive | inactive
6 | O=C(O)c1cc(I)cc(I)c1I | inactive | inactive | inactive | inactive | inactive | inactive | – | inactive | inactive | – | – | inactive | inactive | inactive | inactive | inactive | – | inactive | inactive | inactive
7 | CCC(C)c1cc(C(C)(C)C)cc(-n2nc3ccccc3n2)c1O (centres undefined) | inactive | inactive | inactive | inactive | inactive | – | inactive | – | – | inactive | inactive | inactive | inactive | inactive | inactive | inactive | inactive | – | inactive | inactive
8 | NNC(=O)c1cccnc1 | inactive | inactive | inactive | inactive | inactive | inactive | inactive | – | – | inactive | inactive | inactive | inactive | inactive | inactive | inactive | inactive | – | inactive | –
9 | Clc1ccc(CO/N=C(\Cn2ccnc2)c2ccc(Cl)cc2Cl)c(Cl)c1 | 23.7 µM (active) | inactive | inactive | inactive | inactive | inactive | inactive | inactive | – | – | inactive | – | – | – | – | – | – | inactive | – | –
10 | Cc1nnc2n1-c1sc(CCc3ccc(CC(C)C)cc3)cc1C(c1ccccc1Cl)=NC2C (centres undefined) | 7.5 µM (active) | inactive | inactive | inactive | inactive | inactive | inactive | inactive | – | – | – | inactive | inactive | – | inactive | inactive | – | – | inactive | –
11 | NC(=S)C(N)=S | inactive | inactive | inactive | inactive | – | inactive | inactive | inactive | inactive | inactive | inactive | inactive | inactive | inactive | inactive | inactive | inactive | – | inactive | inactive
12 | CO/C=C(/C(=O)OC)c1ccccc1Oc1cc(Oc2ccccc2C#N)ncn1 | 6.11 µM (active) | inactive | inactive | inactive | inactive | – | – | – | – | – | – | – | – | – | inactive | inactive | – | – | inactive | –
13 | C(COCC1CO1)OCC1CO1 (centres undefined) | inactive | inactive | inactive | inactive | inactive | inactive | 32.4 µM (active) | – | inactive | inactive | inactive | inactive | inactive | inactive | inactive | inactive | inactive | – | inactive | inactive
